Screening results as filed in PubChem BioAssay.
Rows were chosen to be rich in hits. Some 0.44% of all compounds tested hit in one or more screens of this group.
YopH PTP inh: blocks Yersinia enterocolitica YopH tyrosine phosphatase | fluorescence Ex485/Em525 | inhibition, % (test concentration not listed) | actives 0.16% (n = 140,000); in the data active = inhibition above about 50%
RmlCD inh mix: RmlC/RmlD inhibition, mixture screen. RmlC/RmlD coupled enzyme inhibition, 384-well mixture HTS. inhibition, % at 5.5 µM. actives 0.39% (n = 110,000). AID 1532; in the data active = inhibition above about 30%, passing the limit was not always enough
RmlCD artifact: counter-screen for RmlC/RmlD inhibitors: fluorescence artifact; shares compounds with RmlCD inh mix; RmlC/RmlD assay fluorescence artifact counter-screen; calls only; actives 96% (n = 360); call rule not given here;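 note: compound alone with no enzyme and no substrates present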
* = called active by the depositor.

What do the screens show for `CCNC(=O)c1cc2c(=O)n3cccc(C)c3nc2n(CCc2ccccc2)c1=N`?
YopH PTP inh: -14; RmlCD inh mix: 59*; RmlCD artifact: active

What do the screens show for `N#Cc1cc2c(nc1SCC(=O)Nc1nccs1)CCCCC2`?
YopH PTP inh: -5; RmlCD inh mix: 34

Results for CCc1cc(=O)oc2cc(C)c(CN3CCCCC3)c(O)c12 ?
YopH PTP inh: -42; RmlCD inh mix: 10

How did COc1ccc(C#Cc2c(-c3ccc(OC)cc3)oc3ccc(-c4ccc(OC)cc4)cc23)cc1 do in these assays?
RmlCD inh mix: active; RmlCD artifact: active

Results for CCN(CC)c1ccc(/C=N/Nc2ccccc2)c(O)c1 ?
YopH PTP inh: 51*; RmlCD inh mix: 39

What do the screens show for `CCSc1nnc(NC(=O)CSc2nc3c(cc2C#N)CCCC3)s1`?
YopH PTP inh: -25; RmlCD inh mix: inconclusive

Results for Cc1nc2c(sc3nc4c(cc32)COC(C)(C)C4)c(=O)n1Cc1ccccc1 ?
YopH PTP inh: -4; RmlCD inh mix: -1

Results for Cc1ccc2oc(C(Cl)(Cl)Cl)cc(=O)c2c1 ?
YopH PTP inh: -30; RmlCD inh mix: 7

What do the screens show for `CCCNC(=O)c1ccc(C2SCC(=O)N2CCc2ccccc2)cc1` (stereo unspecified)?
YopH PTP inh: -17

Results for O=C(NCCN1CCOCC1)c1ccc(F)cc1 ?
YopH PTP inh: -3; RmlCD inh mix: -2

Results for O=C(Oc1ccc2c3c(c(=O)oc2c1)CCCC3)c1cccs1 ?
YopH PTP inh: -14

What do the screens show for `O=C(CCNS(=O)(=O)c1cccs1)NCc1ccccc1`?
YopH PTP inh: -13; RmlCD inh mix: -1

How did COc1ccc(N2CSC3=C(C#N)C(c4cc(OC)c(OC)cc4OC)CC(=O)N3C2)c(OC)c1 (stereo unspecified) do in these assays?
YopH PTP inh: 42; RmlCD inh mix: 7

What do the screens show for `CC(C)CC(c1nnnn1Cc1ccccc1)N1CCC(C(N)=O)CC1` (stereo unspecified)?
YopH PTP inh: -4; RmlCD inh mix: 0

Results for CC(=O)N(C)C1=C(N2CCOCC2)C(=O)c2ccccc2C1=O ?
YopH PTP inh: 16; RmlCD inh mix: 126

How did On1c(-c2ccccc2)nc2ccc(Cl)cc21 do in these assays?
YopH PTP inh: -44; RmlCD inh mix: -2

Results for O=C(NCC1CC1)c1cc(-c2ccccc2)nn1CC1CC(c2cccc([N+](=O)[O-])c2)=NO1 (stereo unspecified) ?
RmlCD inh mix: 5

What do the screens show for `OCOCCCn1c(C2CCCN2c2nc(-c3ccc(F)cc3)cs2)nc2cc(Cl)c(N3CCCCC3)cc21` (stereo unspecified)?
RmlCD inh mix: 5

What do the screens show for `O=C(NCC1CCCO1)C1CC1(c1ccccc1)c1ccccc1` (stereo unspecified)?
YopH PTP inh: -4

Results for Nc1nnnn1/N=C/c1cccc(O)c1 ?
YopH PTP inh: -27

What do the screens show for `COCCn1c(=N)c(C(=O)NCCc2ccccc2)cc2c(=O)n3cccc(C)c3nc21`?
YopH PTP inh: 2; RmlCD inh mix: 58*; RmlCD artifact: active

What do the screens show for `Nc1ccc(-c2nc3ccc(N)cc3o2)cc1`?
YopH PTP inh: -6; RmlCD inh mix: 104*; RmlCD artifact: active

Results for COc1ccccc1-c1nnc(N(C)C(=O)C2CCCO2)s1 (stereo unspecified) ?
YopH PTP inh: -23; RmlCD inh mix: 37*; RmlCD artifact: active

What do the screens show for `O=c1oc2c(CN3CCOCC3)c(O)c(Cl)cc2c2c1CCC2`?
YopH PTP inh: 4; RmlCD inh mix: 56*

What do the screens show for `O=C(Oc1ccc2c3c(c(=O)oc2c1)CCC3)c1ccco1`?
YopH PTP inh: -26; RmlCD inh mix: 187*; RmlCD artifact: active

How did CCOC(=O)C1=C(CSc2nc(-c3ccccc3)ccc2C#N)OC(N)=C(C#N)C1c1cccnc1 (stereo unspecified) do in these assays?
YopH PTP inh: 9; RmlCD inh mix: 45*; RmlCD artifact: active

How did CCc1ccc(-c2cc(C(F)(F)F)n3nc(C(=O)Nc4c(C)nn(Cc5ccccc5C)c4C)cc3n2)s1 do in these assays?
YopH PTP inh: -4; RmlCD inh mix: -27

What do the screens show for `CCCCc1cc(=O)oc2c(CN3CCCC3)c(O)c(Cl)cc12`?
YopH PTP inh: -11; RmlCD inh mix: 124*; RmlCD artifact: active

How did O=C(Oc1cc2oc(=O)c3c(c2cc1Cl)CCCC3)c1ccco1 do in these assays?
YopH PTP inh: -17; RmlCD inh mix: 141*; RmlCD artifact: active

Results for CCCc1cc(=O)oc2c(CN3CCOCC3)c(O)ccc12 ?
YopH PTP inh: 16; RmlCD inh mix: 166

Results for Cc1ccc(C2=NNC(c3ccc(Cl)cc3)=Nc3ccccc32)o1 ?
YopH PTP inh: -23

What do the screens show for `COC(=O)c1c(NC(=O)CSc2nnc3ccccn23)sc2c1CCC2`?
YopH PTP inh: -22

Results for COc1coc(/C=C/C(=O)O)cc1=O ?
YopH PTP inh: -37

How did O=C(NC(=S)N1CCN(C(c2ccccc2)c2ccccc2)CC1)c1ccc(S(=O)(=O)N2CCOCC2)cc1 do in these assays?
YopH PTP inh: -21

What do the screens show for `COc1ccc(S(=O)(=O)NCCC(C)C)cc1C`?
YopH PTP inh: -14; RmlCD inh mix: 44

How did NC(=O)CC(NC(=O)c1cccc(Br)c1)c1ccc(NCCN2CCOCC2)c([N+](=O)[O-])c1 (stereo unspecified) do in these assays?
RmlCD inh mix: -7

How did Cc1oc2cc(O)ccc2c(=O)c1N1C(=O)c2ccccc2C1=O do in these assays?
YopH PTP inh: -4; RmlCD inh mix: 4

What do the screens show for `O=S(=O)(c1cccc(-c2cn3cccnc3n2)c1)N1CCOCC1`?
YopH PTP inh: -18; RmlCD inh mix: 67*; RmlCD artifact: active

What do the screens show for `Cc1ccc(-c2nc3cc(N)ccc3o2)cc1`?
YopH PTP inh: -27

Results for COc1ccc(NC(=O)NC23CC4(C)CC(C)(CC(C)(C4)C2)C3)cc1OC ?
YopH PTP inh: -29

How did Cc1nc2sc(C(c3ccc(F)cc3)N3CCOCC3)c(O)n2n1 (stereo unspecified) do in these assays?
YopH PTP inh: -21; RmlCD inh mix: 3

Results for O=C(Nc1ccc2oc(-c3ccc4ccccc4c3)nc2c1)c1ccc2c(c1)OCCO2 ?
YopH PTP inh: -4; RmlCD inh mix: 36*; RmlCD artifact: active

Results for CCCC[C@@H]1CCCO[C@@](C(=O)NCc2ccc(C)o2)(C(F)(F)F)C1 ?
RmlCD inh mix: 1

What do the screens show for `COc1ccc(S(=O)(=O)NNC(=O)c2cc3ccccc3o2)cc1`?
YopH PTP inh: -36

What do the screens show for `Nc1cc2nsnc2cc1Br`?
YopH PTP inh: 100*; RmlCD inh mix: -4

Results for CC1(c2nnc(-c3ccncc3)o2)CC(c2ccc(F)cc2)=NO1 (stereo unspecified) ?
RmlCD inh mix: -14

How did Cn1c(C(=O)NCc2ccccn2)cc2c(=O)n3ccccc3nc21 do in these assays?
YopH PTP inh: -26; RmlCD inh mix: 96*; RmlCD artifact: active

What do the screens show for `CCn1c(SCC(=O)N/N=C/c2ccc(C)s2)nc2ccccc21`?
YopH PTP inh: 4

What do the screens show for `N#Cc1ccccc1NC(=O)Nc1ccc(Cl)cc1`?
YopH PTP inh: -22; RmlCD inh mix: 40*; RmlCD artifact: active

What do the screens show for `CN1C(C(=O)NCc2ccccc2)CC2Cn3c(nc4cc5ccccc5cc43)C21` (stereo unspecified)?
RmlCD inh mix: -13
